Bioassay records deposited in PubChem BioAssay by National Center for Advancing Translational Sciences (NCATS).
Compounds with a hit are over-represented: about 7.8% of the library has one in this group of screens.
HCV inhibitor – blocks hepatitis C virus; Huh7.5.1 HCVcc-Cre infection, luciferase reporter, 44 h; Potency, µM (top dose mostly 41.8 µM), for inactives: at the top dose activity change, negative = inhibition, usual class: inhibitors; actives 3.4% (n = 340,000); AID 651820; active = well fitted inhibition curve with a large enough effect; inconclusive = small, poorly fitted or top-dose-only effect, or another doubt; inactive = no such curve, though single readings can be large or run the other way; note: potency is the fitted concentration of half-maximal effect
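Seed cells (1,000/well) for 4 h; treat with compound and infect with HCVcc-Cre, moi about 0.5. Incubate 44 h, then detect luciferase activity.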
HCMV antiviral – inhibitors of human cytomegalovirus; AID 1259415; actives 4.5% (n = 410,000); activity change, negative = inhibition, % at 57.5 µM; HFF cells, HCMV-luciferase reporter, 72 h; hits give low values; in the data active = activity change below about -60%; inconclusive = no clear call, values can overlap the other calls; inactive = above about -39%
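Compounds were evaluated in HFFs infected with an HCMV luciferase reporter virus (MOI 1 PFU/cell). Luciferase in lysates collected 72 h post infection served as the replication measure.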
Marburg entry inh – blocks Marburg virus binding to or entry into cells. Marburg virus pseudotyped entry inhibition, cell reporter. actives 1.8% (n = 300,000). Potency, µM (titrated, usually from 37.8 µM), for the others: top-dose activity change, negative = inhibition, most hits filed as inhibitors; calls by dose curve; tested in HEK293 cells; note: potency is the fitted concentration of half-maximal effect
Vaccinia mCherry – vaccinia inhibition (mCherry reporter) | Vaccinia virus mCherry reporter infection, fluorescence | Potency, µM (series often up to 36.5 µM), for inactives: at the highest dose activity change, negative = inhibition, usual class: inhibitors | actives 0.63% (n = 310,000) | AID 720579; calls by dose curve; tested in A549 cells; note: potency is the fitted concentration of half-maximal effect; nearly all actives have a fitted effect of over 35% in size
Lassa entry inh – Lassa virus entry inhibition | Lassa virus pseudotype entry inhibition, cell reporter | Potency, µM (titrated, usually from 37.9 µM), for inactives: at the highest dose activity change, negative = inhibition, usual class: inhibitors | actives 1.2% (n = 300,000) | AID 540256; calls by dose curve; tested in HEK293 cells; note: potency is the fitted concentration of half-maximal effect; nearly all actives have a fitted effect of over 50% in size
VACV Venus inh – inhibitors of vaccinia virus (Venus reporter). Potency, µM (titrated, usually from 36.5 µM), for inactives: at the highest dose activity change, negative = inhibition, usual class: inhibitors. AID 720580. Vaccinia virus Venus reporter expression, fluorescence. actives 0.46% (n = 330,000); calls by dose curve; tested in A549 cells; note: potency is the fitted concentration of half-maximal effect; nearly all actives have a fitted effect of over 30% in size
Numbers without * were called inactive; i = inactive; ? = inconclusive; . = no result given; + = active, no number; ! = not active in a repeat; [ ] = dose if it differs, or a comment. % is set by controls: 0 for no effect and ±100 for the full control effect.

SMILES	HCV inhibitor	HCMV antiviral	Marburg entry inh	Vaccinia mCherry	Lassa entry inh	VACV Venus inh
Cc1cc(OCC(=O)NCC2(N3CCN(C)CC3)CCCCC2)cc(C)c1Cl	.	-82*	?	-8%	-24%[46.1 µM]	-25%
COc1ccc(Cl)cc1NC(=S)N(CCCN1CCOCC1)Cc1cn(C)c2ccccc12	10µM*	-71*	?	?	-14%	?
CC(C)OC(=O)CC(=O)CSc1nc2c(c(-c3cccs3)c1C#N)CCC2	10µM*	-19	.	i	.	-17%
Cc1cc(O)c(C)c(O)c1C(=O)O	.	.	.	-19%	.	-12%
COc1ccccc1NC(=O)C1=C(C)NC(SCC(=O)c2ccccc2)=C(C#N)C1c1ccco1 (stereo not drawn)	7.9µM*	.	?	-21%	-5%	2%
Cn1c(NCc2ccc3occc3c2)nc2cc(-c3ccc(F)cc3)sc2c1=O	.	?	.	-4%	.	-19%
COc1ccc(NC(=O)CN(C)CC(=O)Nc2sc3c(c2C(N)=O)CCC3)cc1	?	-22	?	-9%	-3%	-23%
CC(=O)N1CCN(c2ccc(Oc3ncnc4sccc34)cc2)CC1	?	-75*	2%	.	8%	.
Cc1ccc(NC(=O)Nc2ccc3nc(N4CCN(C)CC4)cc(C)c3c2)cc1C	.	-100*	.	-27%	?	-22%
CCOc1ccc(N2C(=O)C3=C(C(c4ccc(Cl)cc4)=NCCN3)C2c2cccnc2)cc1 (stereo not drawn)	?	-31	11µM*	-5%	?	-28%
COc1cc(OC)c(NC(=O)c2cc3ccccc3cc2O)cc1Cl	32µM*	-81*	?	-19%	?	-7%
CCC(Sc1ncnc2sc3c(c12)CCCC3)C(=O)OC(C)C (stereo not drawn)	.	-2	8%[46.1 µM]	12%	-3%[46.1 µM]	2%
COc1ccc(N(CC(=O)NCc2ccc(C)cc2)S(=O)(=O)c2c(C)[nH]c(=O)[nH]c2=O)cc1	20%	+!	8%[46.1 µM]	-4%	12%[46.1 µM]	4%
Cc1ccc(C[n+]2cc(-c3ccc(Cl)cc3)n3c2CCC3)cc1	-25%	-61*	?	i	?	-15%
COc1ccc(/C=C/C(=O)c2ccc(OC)cc2OC)cc1	?	-30	.	?	.	-10%
COc1ccc(Cl)cc1NC(=O)C1CCN(S(=O)(=O)c2ccc3c(c2)CC(C)N3C(C)=O)CC1 (stereo not drawn)	.	-63*	.	-16%	-8%[46.1 µM]	-8%
CC(C)N=C(NS(=O)(=O)c1ccccc1)C(Cl)(Cl)Cl	?	-98*	?	14µM*	?	11µM*
CCN(CC)S(=O)(=O)c1ccc(-c2nnc(SCc3nnc(-c4ccc(C)cc4)o3)o2)cc1	-11%	-30	3%	0.0011µM*	-25%	?
CCC(CO)[n+]1c(C)cc(/C=C2\Sc3ccccc3N2Cc2ccccc2)cc1C (stereo not drawn)	?	-100*	?	i	?	-30%
Cc1cc(C)cc(NC(=S)N(Cc2ccc(Cl)cc2)Cc2ccc(C(=O)O)cc2)c1	24%	-27	-21%[46.1 µM]	-1%	12%[46.1 µM]	-14%
O=C(NCCc1ccc(Cl)cc1)c1ccc(CS(=O)Cc2cccc(Cl)c2)o1 (stereo not drawn)	.	-64*	.	i	-8%[46.1 µM]	-15%
CC(C)c1ccc(CN(Cc2ccco2)c2cnc(S(C)(=O)=O)nc2C(=O)Nc2ccccc2)cc1	.	-9	?	-6%	-23%[46.1 µM]	-9%
COc1ccc(CNC(=O)c2cnn(-c3ncc4c(n3)-c3ccccc3CC4)c2C)cc1OC	.	.	.	-25%	.	-11%
C[C@@H]1CCCCO[C@@H](CN(C)CC2CCCCC2)[C@@H](C)CN([C@H](C)CO)C(=O)c2cc(NS(=O)(=O)c3ccc(Cl)cc3)ccc2O1	.	-102*	.	?	.	10µM*
CCC(=O)N1N=C(c2cccs2)CC1c1ccc(OC)cc1 (stereo not drawn)	?	91	.	.	.	.
Cc1cc(C(=O)Cn2nc(C(=O)O)c3ccccc3c2=O)c(C)n1CC(F)(F)F	-16%	83	?	-17%	10%	-11%
NC(=O)N/N=C/c1ccccc1OC(=O)c1cc2ccccc2oc1=O	5%	-16	.	.	.	.
CN(CC(=O)NC1CCCc2ccccc21)S(=O)(=O)c1ccc2c(c1)c(=O)n(C)c(=O)n2C (stereo not drawn)	-9%	-9	.	i	.	-17%
C#CCN(C[C@@H]1[C@@H](OC(=O)NC2CC2)[C@@H](OC(=O)NC2CC2)Cn2c(=O)n(CCCCCC)c(=O)n21)S(=O)(=O)c1ccc(C)cc1	.	-8	.	i	.	?
Cc1cc(=O)[nH]c2nnc(SCC(=O)NC(C)(C)C)n12	.	8	.	i	4%[46.1 µM]	-11%
